# Data: PubChem BioAssay (Tox21)
# Unmarked numbers belong to inactive results. Active and inactive are the calls of the source. Calls follow the shape of the dose curve; as a rule, active = well fitted curve in the direction sought with a large enough effect in the repeat runs; inconclusive = weak or mixed curves; inactive = flat fitted curve, though single readings scatter.
# Assay: qHTS assay to test for compound auto fluorescence at 460 nm (blue) in HEK293 cells (AID 720678)
# Settings: blue autofluorescence 405/460 nm; series mostly up to 91.3 µM
# Description: National Center for Advancing Translational Sciences [NCATS]
# NIH Chemical Genomics Center [NCGC]
# U.S. Environmental Protection Agency [EPA]
# National Institutes of Environmental Health Sciences [NIEHS]
# National Toxicology Program [NTP]
# U.S. Food and Drug Administration [FDA]
# Compound auto fluorescence often interferes with screening of the compound library against various biological targets and signaling pathways. Some of these compounds may have fluorophoric properties. Such properties may interfere with the assay outputs resulting in false positives and/or negatives. To decrease such complications and ensure the compound activities are relevant in terms of biological response, the Tox21 10K compound library was screened for auto fluorescence.
# From the fluorophores used as reporter signals in our screening assays, the auto fluorescence equivalencies of compounds against three fluorophores have been evaluated: Triamterene, Fluorescein and Rose Bengal sodium for blue, green and red fluorescence, respectively. The fluorescence intensities were measured using Excitation/Emission wavelengths at 405/460nm, 485/535nm and 540/590nm for blue, green and red labels, respectively. This assay includes the blue fluorescence data.
# Tox21 Assay Protocol Summary:
# 2,000 HEK293 cells in 5 uL of culture medium containing 10% dialyzed FBS per well were dispensed into black wall/clear bottom 1536-well plates using a Multidrop Combi Dispenser (Thermo Scientific). The assay plates were incubated for 4-5 hr at 37C to allow cell attachment to the well bottom, followed by the transfer of 23 nL compound or DMSO vehicle by a pintool work station (Kalypsys, San Diego, CA). After the assay plates were incubated overnight at 37C and 5% CO2, fluorescence intensities in the assay plates were measured by an Envision (PerkinElmer, Shelton, CT) plate reader using three labels for measuring blue, green and red fluorescence at […] 460, 535 and 590nm respectively.
# % is scaled to controls: 0 for no effect and ±100 for the full control effect.
SMILES,outcome,"fluorescence, % of triamterene"
C[Si](C)(C)C,inactive,–
CCCCCCCCSCC,inactive,–
CCCOC(=O)C(C)O (stereo not given),inactive,–
CCCCN,inactive,–
CC(C)OC(=O)CCCCC(=O)OC(C)C,inactive,–
O=S(=O)(O)c1cc(O)c2ccc(Nc3ccccc3)cc2c1,inactive,–
O=C(Nc1ccc(Cl)c(Cl)c1)C1CC1,inactive,–
CC(=O)CCCCn1c(=O)c2c(ncn2C)n(C)c1=O,–,0.0666% [at 18.6 µM]
O=C1O[C@@H]2[C@@H](O)[C@H](O)O[C@@H]2[C@H]1O,inactive,–
COP(=O)(OC)OC(c1ccc(Cl)cc1)P(=O)(OC)OC (stereo not given),inactive,–
Cc1ccccc1N=O,inactive,–
C=C(C)C(=O)OCCNC(C)(C)C,inactive,–
CC[C@H](C)C(=O)O[C@H]1C[C@H](O)C=C2C=C[C@H](C)[C@H](CC[C@@H](O)C[C@@H](O)CC(=O)O)[C@H]21,inactive,–
CCOc1cc([N+](=O)[O-])c(OCC)cc1N1CCOCC1,inactive,–
O=C(OCC1(COC(=O)c2cccnc2)CCCC(COC(=O)c2cccnc2)(COC(=O)c2cccnc2)C1O)c1cccnc1,inactive,–
CCNC(=O)C1CC(C)CCC1C(C)C (stereo not given),inactive,–
COCCOCCOCCOCCO,inactive,–
C=CCCCCCCCCCCCC,inactive,–
C=CC(OCC)OCC,inactive,–
CCc1ccc(C=O)cc1,inactive,–

SMILES,outcome,"fluorescence, % of triamterene"
COC(=O)CCc1ccc(OCC(O)CNC(C)C)cc1 (stereo not given),inactive,–
CN(CCOc1ccc(NS(C)(=O)=O)cc1)CCc1ccc(NS(C)(=O)=O)cc1,inactive,–
CCOC(=O)/C=C/c1ccccc1,inactive,–
Cc1ccc2c(c1)OCC(=O)CO2,inactive,–
C[Si](C)=O,–,-0.115% [at 9.17 µM]
CC(C)CC(=O)O,inactive,–
C[C@@H](O)[C@H]1C(=O)N2C(C(=O)O)=C(SCCN=CN)C[C@H]12,–,1.22% [at 18.6 µM]
O=C(O)CCSSCCC(=O)O,inactive,–
COc1ccc2c(c1OC)C(=O)O[C@@H]2[C@H]1c2c(cc3c(c2OC)OCO3)CCN1C,inactive,–
CCOC(=O)c1ccc(OC(=O)CCCCCN=C(N)N)cc1,–,-0.0421% [at 18.6 µM]
CC(C)(C)OC(=O)c1ccc(O)cc1,inactive,–
Oc1cn2c(n1)Nc1ccc(Cl)c(Cl)c1C2,inactive,–
CCN1CCc2nc(N)oc2CC1,inactive,–
O=C(CCN1CCN(CCO)CC1)N1c2ccccc2Sc2ccc(C(F)(F)F)cc21,inactive,–
Nc1ccc([N+](=O)[O-])c(N)c1,inactive,–
CC(C)C(=O)OCCc1ccccc1,inactive,–
COC(=O)[C@@H]1[C@H]2C[C@H]3c4[nH]c5ccccc5c4CCN3C[C@@H]2CC[C@@H]1O,inactive,–
Nc1ncnc(Nc2ccccc2)n1,inactive,–
C#CC(C)N(C)C(=O)Nc1ccc(Cl)cc1 (stereo not given),inactive,–
O=C1CCCC(=O)O1,inactive,–
